Experimental data taken from PMC5540273 (PLoS ONE, 2017).

Experiments:
Details in all cases: concentration: 1 μM, replicates: in singlicate; n = 1
PRKCH = system: PRKCH
PRKCI = system: PRKCI
PRKCQ = system: PRKCQ
PRKD1 = system: PRKD1
PRKD2 = system: PRKD2
PRKD3 = system: PRKD3
PRKG1 = system: PRKG1
PRKG2 = system: PRKG2
PRKR = system: T1, PRKR
T1 construct: gene EIF2AK2

PRKX = system: PRKX
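Further: KINOMEscan kinase panel screen.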

| Structure (SMILES) | %Inh (PRKCH) | %Inh (PRKCI) | %Inh (PRKCQ) | %Inh (PRKD1) | %Inh (PRKD2) | %Inh (PRKD3) | %Inh (PRKG1) | %Inh (PRKG2) | %Inh (PRKR) | %Inh (PRKX) |
| --- | --- | --- | --- | --- | --- | --- | --- | --- | --- | --- |
| CS(=O)(=O)Cc1ccc(Nc2nccc(-c3c(-c4cccc(NC(=O)C5CCCCC5)c4)nn4ncccc34)n2)cc1 [GSK350559] | 3% | 23% | 25% | 0% | 0% | 18% | 0% | 3% | 0% | 5% |
| COc1cccc(C2=C(Nc3cc(Cl)c(O)c(Cl)c3)C(=O)NC2=O)c1 [SB-390767] | 0% | 12% | 0% | 0% | 0% | 100% | 0% | 0% | 0% | 12% |
| CC(=O)c1cccc(NC(=O)NC2CCN(c3ccnc(Nc4ccc(F)cc4)n3)C2)c1 (centres unmarked) [GSK1379710] | 0% | 11% | 27% | 0% | 10% | 9% | 0% | 31% | 13% | 32% |
| Cc1nccc(-c2c(-c3ccc(F)cc3)ncn2CCCN2CCOCC2)n1.Cl [SB-282975] | 0% | 21% | 14% | 25% | 2% | 7% | 10% | 26% | 0% | 0% |
| COc1ccc(CSc2nnc(-c3ccc4c(c3)CCO4)o2)cc1 | 0% | 0% | 0% | 0% | 31% | 0% | 0% | 0% | 0% | 0% |
| CC(C)c1cc(-c2ccc3c(N)n[nH]c3c2)nc(N)n1 [GSK2250882] | 0% | 10% | 6% | 0% | 0% | 0% | 24% | 14% | 6% | 25% |
| CC(=O)c1c(C)c2cnc(Nc3ccc(N4CCNCC4)cn3)nc2n(C2CCCC2)c1=O | 0% | 5% | 0% | 0% | 0% | 0% | 9% | 0% | 0% | 0% |
| Cn1cnc2c(N)ncnc21 [SKF-97623] | 0% | 0% | 0% | 52% | 1% | 0% | 6% | 92.2% | 0% | 0% |
| Fc1ccc(-c2nc3n(c2-c2ccncc2)CCS3)cc1 [GI98581] | 2% | 1% | 21% | 0% | 6% | 20% | 39% | 0% | 0% | 15% |
| COC(=O)c1cccc(NC(=O)NC2CCN(c3ccnc(Nc4ccc(F)cc4)n3)C2)c1 (centres unmarked) [GSK1379725] | 3% | 15% | 0% | 1% | 1% | 0% | 0% | 0% | 0% | 0% |
| Nc1nccc(-c2c(-c3ccc(F)cc3)ncn2C2CCN(Cc3ccccc3)CC2)n1 [SB-219980] | 0% | 0% | 0% | 0% | 3% | 0% | 0% | 0% | 0% | 0% |
| CNC(=O)c1ccc(C)c(-n2c(C)cc(OCc3ccc(F)cc3F)c(Br)c2=O)c1 | 0% | 99.7% | 7% | 0% | 1% | 0% | 78% | 95.6% | 0% | 0% |
| COc1nccc(-c2c(-c3ccc(F)cc3)ncn2CCCN2CCOCC2)n1 [SB-282852] | 0% | 23% | 0% | 21% | 6% | 0% | 10% | 24% | 10% | 0% |
| COc1ccc(CSc2nnc(-c3ccc4nccn4c3)o2)cc1C(F)(F)F | 0% | 13% | 30% | 0% | 5% | 1% | 3% | 16% | 0% | 34% |
| COc1ccc(Nc2nccc(N3CCC(NC(=O)C(C)c4ccc(Cl)cc4)CC3)n2)cc1 (centres unmarked) [GSK1379812] | 6% | 0% | 0% | 0% | 16% | 0% | 2% | 17% | 0% | 8% |
| CCCCc1nn2ncccc2c1-c1ccnc(NC2CC2)n1 [GW684374] | 0% | 8% | 0% | 0% | 0% | 16% | 0% | 0% | 10% | 4% |
| CSc1ccc(-c2nc3n(c2-c2ccncc2)CCC3)cc1 [SKF-105561] | 0% | 37% | 0% | 27% | 4% | 0% | 0% | 0% | 0% | 0% |
